High-throughput results as filed in PubChem BioAssay.
KKLEB cytotox = cytotoxicity in KKLEB CF airway cells, primary screen, cytotoxicity control for CF NF-kB inhibitor project, cell-based, uHTS, fluorescence assay plates; activity change (cytotoxicity), % at 5 µM; 360,000 tested, 0.36% active; AID 602141, 2011; KKLEB CF airway cells viability, ATPlite luminescence, overnight; active compounds read low; cells stimulated with P. aeruginosa culture filtrate;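 active = corrected activity change at or below -50% at 5 µM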
EWS-Fli block = EWS/Fli-driven NR0B1 reporter inhibitors, primary screen, A673 cells, NR0B1 luciferase, luminescence, MLPCN library; viability-normalised; inhibition, % at 12.6 µM; 350,000 tested, 0.67% active; AID 651661, 2012;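 active = mean inhibition of at least 50% after viability correction, with every replicate also passing that limit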;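 also: firefly luciferase signal divided by Alamar Blue viability fluorescence both relative to DMSO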
LGR2 inh = inhibitors of bursicon-induced LGR2 CRE-luciferase signal, primary screen, cell-based, HEK293, CRE-luciferase reporter, bursicon stimulation; Drosophila bursicon receptor LGR2 (rickets); bursicon-stimulated, 4 h; inhibition, % at 9.99 µM; 380,000 tested, 0.35% active;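 active = drop in luminescence signal, shown as inhibition above about 50% in the replicate tests, limit read from the data, passing the limit was not always enough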;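 also: agonist challenge used bursicon conditioned medium at about half maximal strength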
TWEAK Fn14 block = inhibitors of TWEAK-Fn14 signaling, primary screen, luciferase reporter cells, uHTS; TWEAK-stimulated Fn14 reporter cells, luciferase luminescence, 8 h; 360,000 tested, 2% active; inhibition, % at 10 µM; AID 1159606, 2016; in the data active = inhibition above about 50%
TROY NFkB inh = inhibitors of TROY-driven NF-kB signaling, primary screen, Q293 LMP1-TROYcd cells, NF-kB luciferase, uHTS. Q293 LMP1-TROYcd NF-kB luciferase reporter, 4 h. inhibition, % at 10 µM. 360,000 tested, 0.98% active. AID 1347056, 2019;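 active = compounds whose plate-normalised and pattern-corrected inhibition of the luciferase reporter signal at the single screening dose is 50% or more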
CF NFkB inh = inhibitors of PAF-induced NF-kB signaling, primary screen, cell-based, GFP fluorescence, uHTS. KKLEB NF-kB-GFP reporter, GFP fluorescence overnight. 360,000 tested, 0.86% active. AID 588850, 2011. inhibition, % at 5 µM;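 active = at least 50% inhibition at 5 µM, scaled per plate between neutral and stimulator controls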;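 also: PAF is a Pseudomonas aeruginosa culture filtrate used as stimulus; plate controls were PAF-stimulated DMSO wells for no effect and unstimulated DMSO wells for full effect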
Numbers without * were called inactive; · = no result given. Only some compounds are listed: those with a hit (about 2.6% of all), similar ones and a draw of the others.

SMILES	KKLEB cytotox	EWS-Fli block	LGR2 inh	TWEAK Fn14 block	TROY NFkB inh	CF NFkB inh
O=C1[C@@H]2[C@@H](CC(COc3ccccc3)=C3[C@@H](c4ccccc4)OB(O)C[C@@H]32)C(=O)N1Cc1ccccc1	·	-3	·	·	·	·
COc1cc(-c2noc(C)c2-c2ccc3[nH]ccc3c2)cc(OC)c1OC	-4	·	·	56*	12	-22
C[C@@H]1CN([C@H](C)CO)S(=O)(=O)c2ccc(/C=C/c3ccccc3)cc2O[C@@H]1CN(C)C(=O)c1cccnc1	·	-4	4	·	·	·
COc1ccc2c3c(n(C)c2c1)[C@H](CO)N(Cc1ccccc1)CC31CCN(CC2CC2)CC1	·	3	-8	·	·	·
C[C@@H]1CN([C@@H](C)CO)C(=O)c2ccccc2-c2ccccc2CO[C@H]1CN(C)C(=O)C1CC1	·	33	9	·	·	·
CC(C)NC(=O)N[C@H]1CC[C@H](CCn2cc(-c3ccc(F)cc3)nn2)O[C@@H]1CO	·	-8	-5	·	·	·
COc1ccc(CN2[C@H](CO)[C@H]3c4ccccc4N(C(=O)NC(C)C)C[C@H]32)cc1	·	-1	-8	·	·	·
CO[C@@H]1CN(C)C(=O)c2cc(NC(=O)c3ccc(-c4ccccc4)cc3)ccc2OC[C@@H](C)NC[C@@H]1C	·	75*	13	·	·	·
CCCc1ccc(C(=O)NC(=O)c2ccccc2O)cc1	-7	-45	·	57*	34	-7
Cc1noc(C)c1S(=O)(=O)Nc1ccc2c(c1)C(=O)N([C@@H](C)CO)C[C@@H](C)[C@H](CN(C)S(C)(=O)=O)O2	·	1	-3	·	·	·
COc1ccc(CCNC(=O)[C@@]2(Sc3ccc(C)cc3)CC(=O)N(C3CCCCC3)[C@@H]2c2ccc(CO)cc2I)cc1	·	4	·	·	·	·
c1coc(CN(Cc2ccco2)c2ncnc3c2oc2ccccc23)c1	-2	·	·	66*	18	15
COc1ccc(-c2nsc3c(N4CCCC4)ncnc23)cc1	-38	·	·	95*	66*	-16
CC(=O)Nc1ccccc1OCC(=O)c1cc(C)n(Cc2cccs2)c1C	-3	·	·	64*	36	7
COc1ccc(S(=O)(=O)Nc2ccc3c(c2)C(=O)N([C@H](C)CO)C[C@H](C)[C@@H](CN(C)C(=O)NC2CCCCC2)OCCCC[C@@H](C)O3)cc1	·	-1	-5	·	·	·
CC(C)C(C)NC(=O)COc1ccc(-c2ccccc2)cc1 (stereo unspecified)	2	·	·	-18	-34	-11
COc1ccccc1C(=O)N1CCN(C(=O)[C@H](CCc2ccccc2)NC(=O)[C@H]2O[C@@H](n3cnc4c(N)ncnc43)[C@H](O)[C@@H]2O)CC1	·	-2	-4	·	·	·
CCOC(=O)c1cc(OC(=O)Cc2ccc(OC)c(S(=O)(=O)N3CCOCC3)c2)cc(C(=O)OCC)c1	-7	5	-3	28	52*	22
O=C1/C(=C\c2cc(Cl)c(O)c(Cl)c2)SC(=S)N1Cc1ccccc1	-31	24	0	61*	70*	-258
CC(Nc1nc(-c2ccc(F)cc2)cs1)c1nc2cc(Cl)c(N3CCCCC3)cc2n1CCOCCO (stereo unspecified)	-21	6	6	-16	-14	1
c1ccc(-c2cn(-c3ccccc3)c3ncnc(N4CCCCC4)c23)cc1	-14	18	1	17	29	27
COc1cc(/C=N/O)ccc1OCc1ccc(C(=O)O)cc1	-11	·	·	17	-50	6
CN1CCN(c2ncnc3c2[nH]c2ccc(F)cc23)CC1	3	·	·	-24	3	-20
Cc1ccc(Nc2nc(CSc3nnc(-c4cccnc4)n3-c3ccccc3C)cs2)cc1	-2	-7	0	53*	51*	23
Oc1cccc(C=Nc2cccc3ccccc23)c1O	1	26	-3	101*	61*	-6
SMILES	KKLEB cytotox	EWS-Fli block	LGR2 inh	TWEAK Fn14 block	TROY NFkB inh	CF NFkB inh
Cc1nc2ccccc2n1CC(O)COc1ccc(Br)cc1 (stereo unspecified)	2	4	·	33	2	-6
COc1ccc2c(c1)-c1c(ssc1=S)C(C)(C)N2	-34	·	·	92*	50*	81*
Cc1cccc(Nc2ccncc2S(N)(=O)=O)c1	0	0	-6	70*	12	16
CC1CC2C3CCC4=CC(=O)CCC4(C)C3CCC2(C)C1(O)C(=O)CO (stereo unspecified)	3	-7	18	1	0	53*
CCOC(=O)N1CCN(c2ccc(S(=O)(=O)N(Cc3ccccc3)Cc3ccccc3)cn2)CC1	-18	·	·	42	62*	6
CN(C)CCCNC(=O)/C(=C\c1ccc(-c2ccc(Br)cc2)o1)NC(=O)c1ccccc1	-70*	39	·	-70	-21	16
NC(N)=N/N=C/c1ccc(OCc2ccccc2Cl)cc1	-18	58*	1	-14	7	3
CCCNC(=O)Nc1ccc2c(c1)OC[C@H](C)N(C(=O)CC)C[C@H](C)[C@H](OC)CN(C)C2=O	·	3	15	·	·	·
CCN(CC)S(=O)(=O)c1ccc2c(c1)nc(SCC(=O)NC1CC1)n2-c1ccccc1OC	7	·	·	61*	·	8
Cn1c(CO)c(-c2ccccc2)c2cc([N+](=O)[O-])ccc21	-17	·	·	4	-1	4
Cc1cc(C)cc(NC(=O)COC(=O)Cc2ccccc2F)c1	0	-1	-1	75*	-6	17
CC(=O)N(CCc1ccccc1C)Cc1cc2cc3c(cc2[nH]c1=O)OCO3	-5	·	·	100*	·	5
C/C(=N\NC(=S)NC1CCCCC1)c1ccc(Cl)c(Cl)c1	3	3	1	62*	41	-11
COc1cc(-c2cnc3c(NC=O)cc(-c4ccccc4Cl)cn23)cc(OC)c1OC	-20	45	-10	59*	44	31
O=C(c1cccs1)N1CCCC1	9	·	·	0	-5	4
C[C@H](CO)N1C[C@H](C)[C@@H](CN(C)C(=O)c2ccccc2)OCCCC[C@H](C)Oc2ccc(NC(=O)CCCN(C)C)cc2C1=O	·	1	-2	·	·	·
O=C(N[C@H]1CC[C@@H](CC(=O)N2CCC(Cc3ccccc3)CC2)O[C@H]1CO)c1cnccn1	·	-2	-13	·	·	·
CCS(=O)(=O)Nc1ccc2c(c1)C(=O)N(C)C[C@@H](OC)[C@@H](C)CN(C)[C@H](C)CO2	·	5	3	·	·	·
